Values joined by “and” are separate entries in the source; they are usually repeats but may differ in a detail not shown here. Equal entries are not always repeated. Where a structure was tested more than once in an assay, its records may differ in their call. Active and inactive are the calls of the source. The calls were made as follows: active = hit-call score of the fitted dose curve at least 0.9, where 1 is the maximum; inactive = score below 0.9.

In general, AC50 refers to the midpoint of the concentration-response curve, whichever way the signal moves.

The experiment in a line: ATG_E_Box_CIS: Attagene CIS-FACTORIAL HepG2 Assay for human Enhancer Box (E-box) (AID 2282936). The settings on record: HepG2 E-box cis-reporter transcription, actives raise or lower the signal. As for the experimental part:
ATG_CIS is a cell-based, multiplexed-readout assay that uses HepG2, a human liver cell line, with measurements taken at 24 hours after chemical dosing in a 24-well plate.ATG_E_Box_CIS is one of 52 assay component(s) measured or calculated from the ATG_CIS assay. It is designed to make measurements of mRNA induction, a form of inducible reporter, as detected with fluorescence intensity signals by Reverse transcription polymerase chain reaction (RT-PCR) and Capillary electrophoresis technology.Data from the assay component ATG_E_Box_CIS was analyzed into 1 assay endpoint. This assay endpoint, ATG_E_Box_CIS, was analyzed with bidirectional fitting relative to DMSO as the negative control and baseline of activity. Using a type of inducible reporter, measures of mRNA for gain or loss-of-signal activity can be used to understand the reporter gene at the transcription factor-level as they relate to the gene USF1. Furthermore, this assay endpoint can be referred to as a primary readout, because this assay has produced multiple assay endpoints where this one serves a reporter gene function. To generalize the intended target to other relatable targets, this assay endpoint is annotated to the dna binding intended target family, where the subfamily is basic helix-loop-helix protein.
Human liver HepG2 cells are transiently transfected with multiple reporter transcription units (MRTUs) in 6-well plates using FuGene 6 reagent (Roche; 3 ml FuGene/1 mg DNA). The MRTU constructs are regulated by a cis-regulating element (promoter). […] A major difference between the CIS and TRANS system is that in CIS activities of endogenous TFs are measured, whereas the TRANS assay evaluates changes in activities of exogenous, chimeric NR-Gal4 proteins. […] At the end of 24 hour incubation, total RNA was isolated using TriZol reagent (Invitrogen). The isolated RNA is then reverse-transcribed using oligo(dT) primer and Mo-MLV reverse transcriptase (Invitrogen) with DNAse I (Ambion) treatment for 30 min. The one-tenth of the produced cDNA was amplified by PCR using Taq DNA polymerase (Invitrogen) and two reporter sequence-specific primers. The PCR products were fluorescently labeled by primer extension with 6-arboxyfluorescein (6-FAM) 5'-labeled reporter sequence-specific primer (2 min at 95 C, 20 s at 68 C and 10 min at 72 C) and these products were digested with 5U of HpaI (New England Biolabs) for 2h at 37 C. The fragments were purified using Qiaquick PCR columns (Qiagen), analyzed on an ABI 3130xL genetic analyzer (Applied Biosystems) with peak positions identified by using a set of X-rhodamine (ROX)-labeled MapMarker1000 molecular weight standards (BioVentures). The raw capillary electrophoresis data was processed using Attagraph software (Attagene).
As to `C1CC2OC2CC1C1CO1` (stereo not given), the result was inactive. In the case of `CCOP(=S)(OCC)SCSC(C)(C)C`, the result was inactive and the AC50 is 1.86 µM (active). As to `CCOCCOC(C)=O`, the result was inactive.

`CCCCCCCCOC(=O)c1ccccc1C(=O)OCCCCCCCC`: the result was inactive. The same measure, in the same setting: for `CC(C)C(=O)OCC(C)(C)C(OC(=O)C(C)C)C(C)C` (stereo not given) the value was “inactive”. `Cc1cccc(C)c1N`: the result was inactive. The same measure, in the same setting: the result for `Cc1ccccc1CO[C@@H]1C[C@@]2(C(C)C)CC[C@]1(C)O2` reads “inactive”; that for `Sc1ccccc1`, “inactive”; that for `CC(C)(c1ccccc1)c1ccc(O)cc1`, “inactive”. On the same count and under the same terms, for `C=CC(=O)NCNC(=O)C=C` the value was “inactive”; for `OCC(O)CO`, “inactive”. Take `ClC(Cl)=C(c1ccc(Cl)cc1)c1ccc(Cl)cc1`: the result was inactive; the AC50 is 58.3 µM (active) and 24.8 µM (active).

As for `CN(C)CCO`, the result was inactive.

As to `Cc1cccc([N+](=O)[O-])c1`, the result was inactive. Still for that read-out and setting: for `CC(C)(O)C(=O)Nc1ccc([N+](=O)[O-])c(C(F)(F)F)c1` the value was “inactive”; for `Nn1cnnc1`, “inactive”; for `O=S(=O)(O)C(F)(F)C(F)(F)C(F)(F)C(F)(F)F`, “inactive”. The same measure, in the same setting: for `Clc1ccc(Cl)cc1` the value was “inactive”. For `ClC1=C(Cl)[C@]2(Cl)[C@@H]3[C@@H](Cl)[C@H]4O[C@H]4[C@@H]3C1(Cl)C2(Cl)Cl`, the AC50 was 53 µM (active). For `Clc1ccc(C(c2ccccc2Cl)C(Cl)(Cl)Cl)cc1` (stereo not given), the result was inactive. For `CCCCCCCCCc1ccc(O)cc1`, the AC50 was 63.2 µM (active) and the result was inactive. Turning to `CC1=C2C[C@H]3[C@@H](CC=C4C[C@@H](O)CC[C@@]43C)[C@@H]2CC[C@]12O[C@@H]1C[C@H](C)CN[C@H]1[C@H]2C`, the result was inactive. For the compound `CO/C=C(/C(=O)OC)c1ccccc1COc1cccc(C(F)(F)F)n1`, the result was inactive. Same read-out and setting: for `Cc1cc(O)ccc1Cl` the value was “inactive”.

Regarding `O=NN(c1ccccc1)c1ccccc1`, the outcome was inactive.

For `N#Cc1ccc(N(CC(N)=O)CC(F)(F)F)cc1C(F)(F)F`, the outcome was inactive.

For the compound `Oc1ccc(C(c2ccc(O)cc2)(C(F)(F)F)C(F)(F)F)cc1`, the outcome was inactive. As for `CCC(C)(CC)c1cc(NC(=O)c2c(OC)cccc2OC)on1`, the outcome was inactive. Same read-out and setting: for `CN(C)c1nc(=O)n(C2CCCCC2)c(=O)n1C` the value was “inactive”. Turning to `Oc1c(Cl)c(Cl)c(Cl)c(Cl)c1Cl`, the outcome was inactive and the AC50 was 67.8 µM (active). As for `COS(=O)(=O)OC`, the result was inactive. In the case of `C[C@]12CCC(=O)C=C1CC[C@@H]1[C@@H]2CC[C@@]2(C)[C@H]1CC[C@]2(C)O`, the outcome was inactive. The same measure, in the same setting: the result for `Clc1ccc(C(Cl)(Cl)Cl)cc1` reads “inactive”; that for `CCC(=O)O[C@H]1CC[C@H]2[C@@H]3CCC4=CC(=O)CC[C@]4(C)[C@H]3CC[C@]12C`, “inactive”. As to `COc1ccc(O)c(C(C)(C)C)c1`, the result was inactive.

Regarding `CCNc1nc(NC(C)C)nc(SC)n1`, the result was inactive.

These data come from PubChem BioAssay (EPA / NIEHS).
